The values that follow come from PubChem BioAssay (NCI).

The panel holds about 83,000 compounds, 20% with a hit somewhere; the sample as a whole holds those more often.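 Treatment: one concentration, 48 hours, 96-well format. Scoring: percent growth, with anything below 10 considered active.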 Values without a mark were called inactive. The source made the active and inactive calls.

Assay in all cases: NCI-60 one-dose screen, 48 h (100 = growth as untreated, 0 = no growth, -100 = all killed)
In one assay the test system is NCI-H226 lung. As to conditions: 10 µM.
The subject of a further assay is HOP-62 NSCLC. As to conditions: 10 µM.
A further assay deals with NCI-H460 lung. As to conditions: 10 µM.
In a further assay the test system is A549/ATCC NSCLC. As to conditions: 10 µM.
Another assay deals with DU-145 prostate. As to conditions: 10 µM.
The subject of another assay is SF-268 CNS. As to conditions: 10 µM.
The subject of a further assay is SF-295 CNS. The note with it: 10 µM.
The next assay deals with SF-539 CNS. The note with it: 10 µM.
A further assay deals with UACC-257 melanoma. The note with it: 10 µM.
Another assay concerns M14 melanoma. The note with it: 10 µM.
The next assay relates to HCT-15 colon. The note with it: 10 µM.
The next assay concerns HT29 colon. The note with it: 10 µM.
The next assay relates to SNB-75 CNS. The note with it: 10 µM.
The subject of the next assay is SNB-19 CNS. The note with it: 10 µM.
A further assay concerns U251 CNS. As to conditions: 10 µM.
The subject of the next assay is SK-MEL-5 melanoma. The note with it: 10 µM.
In the next assay the test system is UACC-62 melanoma. The note with it: 10 µM.
The test system of the next assay is SK-MEL-28 melanoma. The note with it: 10 µM.
The next assay relates to SK-MEL-2 melanoma. As to conditions: 10 µM.
For another assay, the system named is HL-60(TB) leukemia. The note with it: 10 µM unless noted.

For `CN(C)CCc1cn(C2CCC2)c2cccc(O)c12`, the growth in the assay with NCI-H226 lung is 69.6%; in the assay with HOP-62 NSCLC it was 82.1%; with NCI-H460 lung, 70.7%; in the assay on A549/ATCC NSCLC it was 71.8%; in the assay on DU-145 prostate it was 91.3%; in the assay on SF-268 CNS, 81.6%. For the same compound, the growth in the assay on SF-295 CNS is 76.4%; in the assay with SF-539 CNS, 61.9%; with UACC-257 melanoma, 41.8%; in the assay on M14 melanoma it was 15.9%; in the assay on HCT-15 colon, 62.2%; with HT29 colon, 34.9%. Also, the growth in the assay with SNB-75 CNS is 58.3%; in the assay on SNB-19 CNS it was 87%; in the assay with U251 CNS, 65.7%; in the assay with SK-MEL-5 melanoma, 46.6%; with UACC-62 melanoma, 48.9%; with SK-MEL-28 melanoma, 3.47% (active). The growth with SK-MEL-2 melanoma was 99.4%; in the assay on HL-60(TB) leukemia it was 12.5%.
As for `CC12OOC(C)(OO1)C2CCC(=O)NCCNc1ccnc2cc(Cl)ccc12` (stereo not given), the growth in the assay on NCI-H226 lung was 93.7%; in the assay on HOP-62 NSCLC it was 89.9%; in the assay on NCI-H460 lung, 101%; in the assay with A549/ATCC NSCLC it was 119%; in the assay on DU-145 prostate, 104%; with SF-268 CNS it was 95.6%. For the same compound, the growth was 91.1% in the assay on SF-295 CNS; 102% with SF-539 CNS; 112% in the assay on UACC-257 melanoma; 105% with M14 melanoma; 95.2% with HCT-15 colon; 105% with HT29 colon. The growth is 101% in the assay on SNB-75 CNS; 98.2% in the assay on SNB-19 CNS; 110% in the assay on U251 CNS; 93.9% with SK-MEL-5 melanoma; 91.8% in the assay with UACC-62 melanoma; 104% in the assay with SK-MEL-28 melanoma. Besides, the growth in the assay on SK-MEL-2 melanoma was 105%; with HL-60(TB) leukemia, 88.9%.
Consider `Cc1ccc2[nH]c(=S)n(-c3ccc(F)cc3)c(=O)c2c1`, for which the growth with NCI-H226 lung was 97.6%; in the assay with HOP-62 NSCLC, 96.3%; with NCI-H460 lung, 106%; with A549/ATCC NSCLC, 100%; in the assay with DU-145 prostate it was 110%; with SF-268 CNS it was 106%. For the same compound, the growth is 98.9% with SF-295 CNS; 94.8% with SF-539 CNS; 104% with UACC-257 melanoma; 100% in the assay on M14 melanoma; 98.9% with HCT-15 colon; 107% in the assay with HT29 colon. For the same compound, the growth in the assay on SNB-75 CNS is 100%; in the assay with SNB-19 CNS, 90.3%; with U251 CNS, 102%; in the assay on SK-MEL-5 melanoma, 98.3%; in the assay with UACC-62 melanoma, 90.7%; in the assay with SK-MEL-28 melanoma it was 101%. Further, the growth in the assay with SK-MEL-2 melanoma is 105%; with HL-60(TB) leukemia, 118%.
`O=C1S/C(=C\c2ccc([N+](=O)[O-])cc2)C(=O)N1CCN1CCCCC1`: the growth in the assay on HL-60(TB) leukemia was 98.6%.
Consider `CCOP(=O)(CC(F)(F)C(F)(F)F)OCC`, for which the growth in the assay on NCI-H226 lung is -23.5% (active); with HOP-62 NSCLC it was 90.9%; with NCI-H460 lung, 91.6%; in the assay with A549/ATCC NSCLC, 76.2%; with DU-145 prostate, 14.9%; in the assay on SF-268 CNS, 80.4%. Moreover, the growth with SF-295 CNS was 97.7%; with SF-539 CNS it was -48.6% (active); in the assay on UACC-257 melanoma, -31.4% (active); in the assay on M14 melanoma it was -53.3% (active); in the assay with HCT-15 colon, -33.2% (active); in the assay on HT29 colon, -44.6% (active). The growth in the assay with SNB-75 CNS is 79.4%; with SNB-19 CNS, 95.7%; in the assay on U251 CNS it was 73.7%; in the assay with SK-MEL-5 melanoma it was 78.9%; in the assay with UACC-62 melanoma, 44.7%; in the assay with SK-MEL-28 melanoma it was -47.1% (active). Besides, the growth in the assay on SK-MEL-2 melanoma is 29.5%; in the assay on HL-60(TB) leukemia, 17.2%.
With `O=C(/C=C/c1cccc(Br)c1)c1nc2ccccc2n1Cc1ccc(F)cc1`, the growth was 14.5% with NCI-H226 lung; 38.3% in the assay on HOP-62 NSCLC; 33.1% in the assay on NCI-H460 lung; 52.2% in the assay on A549/ATCC NSCLC; 30.2% in the assay with DU-145 prostate; 62.6% with SF-268 CNS. The growth with SF-295 CNS is 62.9%; with SF-539 CNS it was 8.26% (active); in the assay on UACC-257 melanoma it was 55.1%; with M14 melanoma it was 30.7%; in the assay with HCT-15 colon, -31.6% (active); with HT29 colon, 7.15% (active). Also, the growth in the assay with SNB-75 CNS is 32.9%; in the assay on SNB-19 CNS, 47.1%; in the assay with U251 CNS it was -9.29% (active); in the assay on SK-MEL-5 melanoma it was 58.3%; with UACC-62 melanoma, 22.4%; with SK-MEL-28 melanoma it was 50.6%. Also, the growth in the assay on SK-MEL-2 melanoma was 63.9%; with HL-60(TB) leukemia it was 3.12% (active).
With `CC1=C(CCC=O)C2=C(C)C3(CC3)[C@@](C)(O)C(=O)C2=C1`, the growth in the assay on NCI-H226 lung was -61.5% (active); in the assay on HOP-62 NSCLC, -62.7% (active); in the assay with NCI-H460 lung it was -42.6% (active); in the assay with A549/ATCC NSCLC it was -2.03% (active); with DU-145 prostate, -100% (active); in the assay on SF-268 CNS, 6.81% (active). The growth in the assay with SF-295 CNS was -64.3% (active); in the assay on SF-539 CNS it was -100% (active); in the assay on UACC-257 melanoma it was -92.1% (active); in the assay with M14 melanoma, -56.8% (active); with HCT-15 colon, -71.1% (active); with HT29 colon, -56.1% (active). For the same compound, the growth in the assay with SNB-75 CNS is -96.9% (active); with SNB-19 CNS, -100% (active); in the assay with U251 CNS, -99.6% (active); with SK-MEL-5 melanoma it was -100% (active); with UACC-62 melanoma, -96.5% (active); with SK-MEL-28 melanoma, -99.3% (active). The growth with SK-MEL-2 melanoma was -70.6% (active).
For the compound `COC(=O)CCn1c(-c2ccc(-n3cc(-c4ccc(O[C@H]5O[C@@H]6OC7(C)CC[C@H]8[C@H](C)CC[C@@H]([C@H]5C)[C@@]68OO7)cc4)nn3)cc2)nc2ccccc21`, the growth in the assay on NCI-H226 lung is 32.8%; in the assay with HOP-62 NSCLC, 32%; with NCI-H460 lung, 11.4%; in the assay with A549/ATCC NSCLC it was 30.9%; in the assay with DU-145 prostate it was 34%; with SF-268 CNS, 31.8%. In addition, the growth was 21.1% in the assay with SF-295 CNS; 20.9% in the assay with SF-539 CNS; 27.9% in the assay on UACC-257 melanoma; 25.4% in the assay on M14 melanoma; 10.4% with HCT-15 colon; 22.5% in the assay with HT29 colon. Also, the growth in the assay on SNB-75 CNS was 48.5%; with SNB-19 CNS, 24.5%; in the assay on U251 CNS it was 32.5%; in the assay with SK-MEL-5 melanoma, 1.38% (active); in the assay on UACC-62 melanoma, 10.8%; in the assay with SK-MEL-28 melanoma it was 28.6%. In addition, the growth with SK-MEL-2 melanoma is -6.2% (active); in the assay with HL-60(TB) leukemia it was -3.65% (active).
